The source of these data is PMC11006913.

Test in all cases: PBM; 200 nM protein, PBS
Holding throughout (conditions): dsDNA, one strand shown

The target of assay [1] is HESX1 (Homo sapiens, UniProt Q9UBX0 95-180, R165K).
For assay [2], the target named is SHOX (Homo sapiens, UniProt O15266 103-189).
Assay [3] addresses ALX4 (Homo sapiens, UniProt Q9H161 200-286, Q225E).
The target of assay [4] is HESX1 (Homo sapiens, UniProt Q9UBX0 95-180).
Assay [5] has as its target MSX2 (Homo sapiens, UniProt P35548 130-214, R199I).
Assay [6] has as its target ALX1 (Homo sapiens, UniProt Q15699 118-204, L144V).
For assay [7], the target named is ALX3 (Homo sapiens, UniProt O95076 139-225, N203Q).
Sequence of ALX3 (Homo sapiens, UniProt O95076 139-225, N203Q) (O95076 139-225 N203Q): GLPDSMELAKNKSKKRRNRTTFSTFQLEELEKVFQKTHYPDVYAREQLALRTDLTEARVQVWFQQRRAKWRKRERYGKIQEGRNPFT
The target in assay [8] is SHOX (Homo sapiens, UniProt O15266 103-189, R173C).
Sequence of SHOX (Homo sapiens, UniProt O15266 103-189, R173C) (O15266 103-189 R173C): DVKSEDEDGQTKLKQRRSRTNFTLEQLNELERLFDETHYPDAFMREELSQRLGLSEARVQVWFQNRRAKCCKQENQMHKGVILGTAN
Assay [9] concerns the target ALX1 (Homo sapiens, UniProt Q15699 118-204, L144R).
In assay [10] the target is ALX3 (Homo sapiens, UniProt O95076 139-225).
Sequence of ALX3 (Homo sapiens, UniProt O95076 139-225) (O95076 139-225): as the sequence (O95076 139-225 N203Q) above, with Q65N counted along it
The target of assay [11] is PROP1 (Homo sapiens, UniProt O75360 56-141).
Sequence of PROP1 (Homo sapiens, UniProt O75360 56-141) (O75360 56-141): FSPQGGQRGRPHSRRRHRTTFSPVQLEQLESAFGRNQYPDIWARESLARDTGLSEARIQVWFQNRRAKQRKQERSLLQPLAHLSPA
Assay [12] deals with HESX1 (Homo sapiens, UniProt Q9UBX0 95-180, R109Q).
Sequence of HESX1 (Homo sapiens, UniProt Q9UBX0 95-180, R109Q) (Q9UBX0 95-180 R109Q): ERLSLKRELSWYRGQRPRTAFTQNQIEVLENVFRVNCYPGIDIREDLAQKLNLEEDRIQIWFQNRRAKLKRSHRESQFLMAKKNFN
For assay [13], the target named is PROP1 (Homo sapiens, UniProt O75360 56-141, R99H).
Sequence of PROP1 (Homo sapiens, UniProt O75360 56-141, R99H) (O75360 56-141 R99H): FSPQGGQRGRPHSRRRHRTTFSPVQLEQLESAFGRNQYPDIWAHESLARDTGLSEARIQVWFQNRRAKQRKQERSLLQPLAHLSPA
Assay [14] addresses ALX3 (Homo sapiens, UniProt O95076 139-225, L168Q).
Assay [15] has as its target HESX1 (Homo sapiens, UniProt Q9UBX0 95-180, P111T).
Assay [16] has as its target ALX3 (Homo sapiens, UniProt O95076 139-225, L168V).
The target in assay [17] is PROP1 (Homo sapiens, UniProt O75360 56-141, F88S).
Sequence of PROP1 (Homo sapiens, UniProt O75360 56-141, F88S) (O75360 56-141 F88S): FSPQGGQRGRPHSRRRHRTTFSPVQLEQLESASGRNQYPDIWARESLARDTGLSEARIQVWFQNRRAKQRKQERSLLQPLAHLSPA
For assay [18], the target named is HESX1 (Homo sapiens, UniProt Q9UBX0 95-180, F115L).
Sequence of HESX1 (Homo sapiens, UniProt Q9UBX0 95-180, F115L) (Q9UBX0 95-180 F115L): as the sequence (Q9UBX0 95-180 R109Q) above, with Q15R, F21L counted along it
Assay [19] has as its target ALX1 (Homo sapiens, UniProt Q15699 118-204).
The target in assay [20] is ALX3 (Homo sapiens, UniProt O95076 139-225, N203S).
Sequence of ALX3 (Homo sapiens, UniProt O95076 139-225, N203S) (O95076 139-225 N203S): as the sequence (O95076 139-225 N203Q) above, with Q65S counted along it

Sequence of SHOX (Homo sapiens, UniProt O15266 103-189) (O15266 103-189): as the sequence (O15266 103-189 R173C) above, with C71R counted along it
Sequence of HESX1 (Homo sapiens, UniProt Q9UBX0 95-180, P111T) (Q9UBX0 95-180 P111T): as the sequence (Q9UBX0 95-180 R109Q) above, with Q15R, P17T counted along it
Sequence of HESX1 (Homo sapiens, UniProt Q9UBX0 95-180, R165K) (Q9UBX0 95-180 R165K): as the sequence (Q9UBX0 95-180 R109Q) above, with Q15R, R71K counted along it
Sequence of HESX1 (Homo sapiens, UniProt Q9UBX0 95-180) (Q9UBX0 95-180): as the sequence (Q9UBX0 95-180 R109Q) above, with Q15R counted along it
Sequence of MSX2 (P35548 130-214 R199I): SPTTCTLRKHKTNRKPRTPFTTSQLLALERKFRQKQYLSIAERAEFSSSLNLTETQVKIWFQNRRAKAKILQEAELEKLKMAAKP
Sequence of ALX3 (Homo sapiens, UniProt O95076 139-225, L168Q) (O95076 139-225 L168Q): as the sequence (O95076 139-225 N203Q) above, with L30Q, Q65N counted along it
Sequence of ALX1 (Homo sapiens, UniProt Q15699 118-204, L144V) (Q15699 118-204 L144V): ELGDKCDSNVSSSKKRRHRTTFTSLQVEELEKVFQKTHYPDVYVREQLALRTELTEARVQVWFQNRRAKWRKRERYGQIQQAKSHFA
Sequence of ALX3 (Homo sapiens, UniProt O95076 139-225, L168V) (O95076 139-225 L168V): as the sequence (O95076 139-225 N203Q) above, with L30V, Q65N counted along it
Sequence of ALX1 (Homo sapiens, UniProt Q15699 118-204) (Q15699 118-204): as the sequence (Q15699 118-204 L144V) above, with V27L counted along it
Sequence of ALX1 (Homo sapiens, UniProt Q15699 118-204, L144R) (Q15699 118-204 L144R): as the sequence (Q15699 118-204 L144V) above, with V27R counted along it
Sequence of ALX4 (Q9H161 200-286 Q225E): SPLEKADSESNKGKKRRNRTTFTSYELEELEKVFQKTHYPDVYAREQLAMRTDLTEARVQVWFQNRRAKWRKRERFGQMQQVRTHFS

For the sequence GCCAATTA, the binding signal in assay [1] is 13.5 upbm affinity estimate (log intensity, higher = more binding, comparable within an allelic series); in assay [2] it was 12.5 upbm affinity estimate (log intensity, higher = more binding, comparable within an allelic series); in assay [3], 13.6 upbm affinity estimate (log intensity, higher = more binding, comparable within an allelic series); in assay [4], 13.3 upbm affinity estimate (log intensity, higher = more binding, comparable within an allelic series); in [5] it was 13 upbm affinity estimate (log intensity, higher = more binding, comparable within an allelic series); in assay [6], 11.9 upbm affinity estimate (log intensity, higher = more binding, comparable within an allelic series). For the same sequence, the binding signal was 8.33 upbm affinity estimate (log intensity, higher = more binding, comparable within an allelic series) in assay [7]; 9.95 upbm affinity estimate (log intensity, higher = more binding, comparable within an allelic series) in assay [8]; 11.7 upbm affinity estimate (log intensity, higher = more binding, comparable within an allelic series) in [9]; 12.6 upbm affinity estimate (log intensity, higher = more binding, comparable within an allelic series) in assay [10]; 11.6 upbm affinity estimate (log intensity, higher = more binding, comparable within an allelic series) in [11]; 10.3 upbm affinity estimate (log intensity, higher = more binding, comparable within an allelic series) in assay [12]. Besides, the binding signal in assay [13] is 11.9 upbm affinity estimate (log intensity, higher = more binding, comparable within an allelic series); in assay [14], 10.9 upbm affinity estimate (log intensity, higher = more binding, comparable within an allelic series); in [15], 12.1 upbm affinity estimate (log intensity, higher = more binding, comparable within an allelic series); in [16], 10.4 upbm affinity estimate (log intensity, higher = more binding, comparable within an allelic series); in [17], 7.64 upbm affinity estimate (log intensity, higher = more binding, comparable within an allelic series); in assay [18] it was 7.99 upbm affinity estimate (log intensity, higher = more binding, comparable within an allelic series). Besides, the binding signal in assay [19] was 12.6 upbm affinity estimate (log intensity, higher = more binding, comparable within an allelic series); in assay [20], 8.5 upbm affinity estimate (log intensity, higher = more binding, comparable within an allelic series).
Take AATTAGCA: the binding signal in assay [1] is 11.6 upbm affinity estimate (log intensity, higher = more binding, comparable within an allelic series); in assay [2] it was 11.6 upbm affinity estimate (log intensity, higher = more binding, comparable within an allelic series); in assay [3] it was 12.7 upbm affinity estimate (log intensity, higher = more binding, comparable within an allelic series); in assay [4] it was 11.6 upbm affinity estimate (log intensity, higher = more binding, comparable within an allelic series); in [5] it was 12.2 upbm affinity estimate (log intensity, higher = more binding, comparable within an allelic series); in assay [6], 11.5 upbm affinity estimate (log intensity, higher = more binding, comparable within an allelic series). The binding signal was 8.31 upbm affinity estimate (log intensity, higher = more binding, comparable within an allelic series) in assay [7]; 9.43 upbm affinity estimate (log intensity, higher = more binding, comparable within an allelic series) in [8]; 11.1 upbm affinity estimate (log intensity, higher = more binding, comparable within an allelic series) in [9]; 12.2 upbm affinity estimate (log intensity, higher = more binding, comparable within an allelic series) in [10]; 11.1 upbm affinity estimate (log intensity, higher = more binding, comparable within an allelic series) in [11]; 8.94 upbm affinity estimate (log intensity, higher = more binding, comparable within an allelic series) in assay [12]. Besides, the binding signal in assay [13] was 10.9 upbm affinity estimate (log intensity, higher = more binding, comparable within an allelic series); in assay [14] it was 10.3 upbm affinity estimate (log intensity, higher = more binding, comparable within an allelic series); in assay [15], 10.4 upbm affinity estimate (log intensity, higher = more binding, comparable within an allelic series); in assay [16], 9.83 upbm affinity estimate (log intensity, higher = more binding, comparable within an allelic series); in [17], 7.78 upbm affinity estimate (log intensity, higher = more binding, comparable within an allelic series); in assay [18], 7.45 upbm affinity estimate (log intensity, higher = more binding, comparable within an allelic series). The binding signal in [19] is 12.2 upbm affinity estimate (log intensity, higher = more binding, comparable within an allelic series); in assay [20], 8.36 upbm affinity estimate (log intensity, higher = more binding, comparable within an allelic series).
Consider CCGAGCGG, for which the binding signal in [1] is 6.41 upbm affinity estimate (log intensity, higher = more binding, comparable within an allelic series); in assay [2], 6.99 upbm affinity estimate (log intensity, higher = more binding, comparable within an allelic series); in assay [4] it was 6.46 upbm affinity estimate (log intensity, higher = more binding, comparable within an allelic series); in [8], 7.07 upbm affinity estimate (log intensity, higher = more binding, comparable within an allelic series); in assay [12], 6.48 upbm affinity estimate (log intensity, higher = more binding, comparable within an allelic series); in [15], 6.49 upbm affinity estimate (log intensity, higher = more binding, comparable within an allelic series). For the same sequence, in [18], the binding signal is 6.36 upbm affinity estimate (log intensity, higher = more binding, comparable within an allelic series).
CCTTCGAG: the binding signal in assay [1] is 6.45 upbm affinity estimate (log intensity, higher = more binding, comparable within an allelic series); in [2], 7.09 upbm affinity estimate (log intensity, higher = more binding, comparable within an allelic series); in assay [4] it was 6.39 upbm affinity estimate (log intensity, higher = more binding, comparable within an allelic series); in assay [8], 7.23 upbm affinity estimate (log intensity, higher = more binding, comparable within an allelic series); in assay [12], 6.55 upbm affinity estimate (log intensity, higher = more binding, comparable within an allelic series); in [15], 6.56 upbm affinity estimate (log intensity, higher = more binding, comparable within an allelic series). Besides, the binding signal in assay [18] is 6.63 upbm affinity estimate (log intensity, higher = more binding, comparable within an allelic series).
For the sequence CCCAGGCG, the binding signal is 6.31 upbm affinity estimate (log intensity, higher = more binding, comparable within an allelic series) in [1]; 6.92 upbm affinity estimate (log intensity, higher = more binding, comparable within an allelic series) in assay [2]; 6.34 upbm affinity estimate (log intensity, higher = more binding, comparable within an allelic series) in [4]; 7.04 upbm affinity estimate (log intensity, higher = more binding, comparable within an allelic series) in [8]; 6.42 upbm affinity estimate (log intensity, higher = more binding, comparable within an allelic series) in [12]; 6.32 upbm affinity estimate (log intensity, higher = more binding, comparable within an allelic series) in assay [15]. Further, the binding signal in assay [18] was 6.49 upbm affinity estimate (log intensity, higher = more binding, comparable within an allelic series).
